Inconclusive results are not listed. The source made the active and inactive calls. Unless noted, calls follow the shape of the dose curve; as a rule, active = well fitted curve in the direction sought with a large enough effect in the repeat runs; inconclusive = weak or mixed curves; inactive = no such curve, though single readings can be large; an effect the other way counts as inactive or inconclusive.
Legend:
[1] = biological target: Retinoic acid receptor RXR-alpha (Homo sapiens) (UniProt P19793); assay: qHTS assay to identify small molecule agonists of the RXR signaling pathway (AID 1159527; calls by dose curve; also: nearly all actives have a fitted effect of over 35% in size)
Retinoic acid receptor RXR-alpha (Homo sapiens), sequence (P19793 whole entry, looked up): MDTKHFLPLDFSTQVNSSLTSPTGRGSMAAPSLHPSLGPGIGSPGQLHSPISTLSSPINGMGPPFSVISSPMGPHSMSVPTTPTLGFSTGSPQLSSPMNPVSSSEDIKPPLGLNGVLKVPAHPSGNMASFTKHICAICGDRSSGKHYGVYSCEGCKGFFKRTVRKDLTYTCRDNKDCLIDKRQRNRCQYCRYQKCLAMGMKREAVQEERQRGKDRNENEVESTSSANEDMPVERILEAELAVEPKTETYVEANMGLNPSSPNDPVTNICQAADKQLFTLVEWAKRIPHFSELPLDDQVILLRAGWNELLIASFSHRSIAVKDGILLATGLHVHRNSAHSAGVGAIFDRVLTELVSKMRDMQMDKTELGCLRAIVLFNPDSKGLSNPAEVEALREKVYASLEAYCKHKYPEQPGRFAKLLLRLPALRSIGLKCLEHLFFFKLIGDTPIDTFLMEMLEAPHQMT
Outline: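 Agonist mode; 9-cis retinoic acid positive control. HEK 293T UAS-bla reporter cells, 2% charcoal-stripped FBS, 16 hr compound exposure at 37 C/5% CO2. LiveBLAzer B/G FRET substrate 2 hr RT; ex 405, em 460/530 nm.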

[2] = qHTS assay to identify small molecule agonists of the RXR signaling pathway - cell viability counter screen (AID 1159529); also: series mostly up to about 77 µM; nearly all actives have a fitted effect of over 50% in size
Outline: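 Luminescence from CellTiter-Glo (30 min, RT) measured viability in the same wells as the beta-lactamase reporter readout. Cells: GeneBLAzer RXR-alpha HEK 293T, 2% charcoal-stripped FBS. Compound exposure 16 hr, 37 C.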

[3] = qHTS assay to identify small molecule antagonists of the retinoid acid receptor (RAR) signaling pathway - cell viability counter screen (AID 1159551); also: nearly all actives have a fitted effect of over 35% in size
Outline: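 Seed C3RL4 cells; next day add compound, then retinol to 1 uM final; incubate 6 h at 37 C; add CellTiter-Glo; read luminescence after 30 min at RT.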

[4] = qHTS assay to identify small molecule antagonists of the retinoic acid receptor (RAR) signaling pathway (AID 1159552; also: nearly all actives have a fitted effect of over 50% in size)
Outline: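 Luminescence from a RARE luciferase reporter in C3RL4 cells served as read-out. Cells received compounds together with 1 uM final retinol and incubated 6 hr at 37 C before detection reagent was added for 30 min at room temperature.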

[5] = qHTS assay to identify small molecule agonists of the retinoic acid receptor (RAR) signaling pathway (AID 1159553)
Outline: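 Activation of retinol signaling was monitored via a RARE luciferase reporter in C3RL4 cells. After 6 hr compound treatment at 37 C, detection reagent was added for 30 min at room temperature before luminescence reading.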

[6] = qHTS assay to identify small molecule antagonists of the estrogen related receptor (ERR) signaling pathway - cell viability counter screen (AID 1224818);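 also: series mostly up to about 46 µM; viability measured after 17.5 h of compound exposure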
Outline: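 In the same ERR cell assay, compound-treated wells (17.5 h, 37 C) were multiplexed with a fluorogenic viability reagent, CellTiter-Fluor, read after 30 min to flag cytotoxic substances.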

[7] = qHTS assay to identify small molecule antagonists of the estrogen related receptor signaling pathway with the pleiotropic PPARgamma coactivator (PGC) cell viability counter screen (AID 1224822; also: series mostly up to about 46 µM)
Outline: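 Compounds in DMSO, with positive and negative controls, were applied to PGC/ERR cells (2,000/well) and left 17.5 h at 37 C before CellTiter-Fluor detection.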

[8] = qHTS assay to identify small molecule antagonists of the estrogen related receptor (ERR) signaling pathway from Tox21 library - cell viability counter screen (AID 1224834); also: nearly all actives have a fitted effect of over 30% in size
Outline: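 CellTiter-Fluor fluorescence measured; ERR cells; 17.5 h compound incubation at 37 C; 30 min reagent step.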

[9] = biological target: Luciferin 4-monooxygenase (Photinus pyralis) (UniProt P08659); assay: qHTS assay to identify small molecule inhibitors of firefly luciferase (AID 1224835); also: series mostly up to about 120 µM; nearly all actives have a fitted effect of over 25% in size
Luciferin 4-monooxygenase (Photinus pyralis), sequence (P08659 whole entry, looked up): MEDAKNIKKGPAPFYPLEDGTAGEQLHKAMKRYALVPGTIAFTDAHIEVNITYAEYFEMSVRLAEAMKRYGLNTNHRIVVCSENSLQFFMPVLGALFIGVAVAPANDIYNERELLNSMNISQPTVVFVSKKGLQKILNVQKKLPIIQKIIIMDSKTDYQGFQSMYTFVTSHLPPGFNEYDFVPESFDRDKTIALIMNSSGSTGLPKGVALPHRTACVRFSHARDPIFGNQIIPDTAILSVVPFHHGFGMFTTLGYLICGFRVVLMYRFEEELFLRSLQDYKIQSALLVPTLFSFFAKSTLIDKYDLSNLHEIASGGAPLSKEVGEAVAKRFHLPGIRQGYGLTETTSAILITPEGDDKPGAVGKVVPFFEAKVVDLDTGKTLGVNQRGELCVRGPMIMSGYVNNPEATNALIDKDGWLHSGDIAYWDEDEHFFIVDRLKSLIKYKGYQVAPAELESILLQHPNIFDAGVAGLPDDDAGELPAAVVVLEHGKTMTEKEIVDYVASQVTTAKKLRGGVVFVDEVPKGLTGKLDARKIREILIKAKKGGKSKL
Outline: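 Biochemical qHTS: compounds run as interplate titrations against purified firefly enzyme, with D-luciferin and ATP each at its KM concentration. Light output recorded by CCD imaging.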

[10] = qHTS assay to identify small molecule agonists of the constitutive androstane receptor (CAR) signaling pathway - cell viability counter screen (AID 1224836); also: series mostly up to about 92 µM; nearly all actives have a fitted effect of over 45% in size
Outline: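 Viability read-out: CellTiter-Fluor fluorescence after 23 h compound exposure at 37 C/5% CO2 in double-stable HepG2-CYP2B6-hCAR cells, with PK11195 present at 0.75 uM final; compounds tested in 15-point titration.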

[11] = qHTS assay to identify small molecule antagonists of the constitutive androstane receptor (CAR) signaling pathway - cell viability counter screen (AID 1224837); also: series mostly up to about 92 µM; nearly all actives have a fitted effect of over 45% in size
Outline: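 Using CellTiter-Fluor, viability is scored in HepG2 cells stably carrying hCAR and a 2.2kb CYP2B6 reporter after 23 hr compound exposure across 15 concentrations, with CITCO present at 50 nM.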

[12] = biological target: Nuclear receptor subfamily 1 group I member 3 (Homo sapiens) (UniProt Q14994); assay: qHTS assay to identify small molecule antagonists of the constitutive androstane receptor (CAR) signaling pathway (AID 1224838);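 also: HepG2 cells stably expressing hCAR with CYP2B6 luciferase reporter stimulated by CITCO; nearly all actives have a fitted effect of over 40% in size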
Nuclear receptor subfamily 1 group I member 3 (Homo sapiens), sequence (Q14994 whole entry, looked up): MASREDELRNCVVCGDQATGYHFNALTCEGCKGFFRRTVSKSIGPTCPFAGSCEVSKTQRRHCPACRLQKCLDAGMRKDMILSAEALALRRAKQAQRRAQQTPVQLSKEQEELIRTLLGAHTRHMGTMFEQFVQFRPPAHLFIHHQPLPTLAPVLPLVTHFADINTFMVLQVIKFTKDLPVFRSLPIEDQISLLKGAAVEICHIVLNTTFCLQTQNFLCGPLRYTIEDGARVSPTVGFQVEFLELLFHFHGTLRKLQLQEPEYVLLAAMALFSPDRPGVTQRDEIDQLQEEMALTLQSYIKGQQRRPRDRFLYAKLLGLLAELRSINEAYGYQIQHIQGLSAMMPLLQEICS
Outline: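 Reporter luminescence was quantified after 24 h exposure of hCAR/CYP2B6-2.2kb double-stable HepG2 cells to compounds at 15 concentrations in the presence of 50 nM CITCO final.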

[13] = biological target: Nuclear receptor subfamily 1 group I member 3 (Homo sapiens) (UniProt Q14994); assay: qHTS assay to identify small molecule agonists of the constitutive androstane receptor (CAR) signaling pathway (AID 1224839);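 also: HepG2 cells stably carrying human CAR and a CYP2B6 luciferase reporter; series mostly up to about 92 µM; nearly all actives have a fitted effect of over 15% in size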
Outline: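 Luminescence read-out (ONE-Glo, 30 min, room temperature) from double-stable HepG2-CYP2B6-hCAR cells exposed 24 h to 15-point compound series in presence of 0.75 uM PK11195 final.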

[14] = qHTS assay to identify small molecule antagonists of the estrogen related receptor signaling pathway with the pleiotropic PPARgamma coactivator (PGC) from Tox21 10K library - cell viability counter screen (AID 1224840; active = well fitted cell-killing curve with a large enough effect in the repeat runs, not every such curve was filed as active; also: nearly all actives have a fitted effect of over 40% in size)
Outline: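 Here the PGC/ERR cells serve as a cytotoxicity control: they are exposed to compounds for 17.5 hours at 37 C, and live-cell signal is quantified using CellTiter-Fluor fluorescence.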

[15] = qHTS assay to identify small molecule antagonists of the estrogen related receptor (ERR) signaling pathway (AID 1224819;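 also: luminescence from an ERR-driven luciferase reporter measured with One-Glo reagent; series mostly up to about 46 µM; nearly all actives have a fitted effect of over 50% in size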)
Outline: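 qHTS in ERR cells, 2,000/well, 1536 format. Cpd (DMSO) added after 6 h settle, 18 h 37 C. One-Glo luminescence, 30 min RT.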

[16] = qHTS assay to identify small molecule agonists of the estrogen related receptor (ERR) signaling pathway (AID 1224820)
Outline: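 Cells: ERR line from NTP, 2,000/well. Pre-incubation 6 h, 37 C/5% CO2. Compound (DMSO) pin transfer, 18 h 37 C. One-Glo, 30 min RT, luminescence.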

[17] = test system: estrogen-related receptor alpha (ERRalpha) with PGC-1alpha coactivator, human; assay: qHTS assay to identify small molecule antagonists of the estrogen related receptor signaling pathway with the pleiotropic PPARgamma coactivator (PGC) (AID 1224821; calls by dose curve;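 also: series mostly up to about 46 µM; lower luminescence signal means antagonism of PGC/ERR signalling; nearly all actives have a fitted effect of over 50% in size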)
Outline: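 Luminescent read-out (One-Glo, 30 min at room temperature) following 18 h treatment of PGC/ERR cells at 37 C with compounds delivered in DMSO. Cells had settled 6 h at 37 C/5% CO2 before dosing.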

[18] = qHTS assay to identify small molecule agonists of the estrogen related receptor signaling pathway with the pleiotropic PPARgamma coactivator (PGC) (AID 1224823)
Outline: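 Steps: plate PGC/ERR cells at 2,000 cells/well; incubate 6 h, 37 C/5% CO2; pin-transfer compounds (DMSO); incubate 18 h, 37 C; add One-Glo; 30 min RT; read luminescence.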

[19] = qHTS assay to identify small molecule antagonists of the estrogen related receptor signaling pathway with the pleiotropic PPARgamma coactivator (PGC) from Tox21 10K library (AID 1224841; call rule not given here)
Outline: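 Each well held 2,000 PGC/ERR cells, pre-incubated six hours (37 C, 5% CO2). Test substances in DMSO were added by pin tool and left for 18 h at 37 C before luciferase detection by One-Glo.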

[20] = qHTS assay to identify small molecule agonists of the estrogen related receptor signaling pathway with the pleiotropic PPARgamma coactivator (PGC) from Tox21 10K library (AID 1224842); also: nearly all actives have a fitted effect of over 15% in size
Outline: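 PGC/ERR reporter cell line, 2,000 cells per well, incubated 6 h at 37 C before 23 nL compound in DMSO was added. After 18 h at 37 C, One-Glo luminescence read following 30 min at room temperature.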
% is scaled to controls: 0 for no effect and ±100 for the full control effect.

c1cnc(N2CCN(Cc3ccc4c(c3)OCO4)CC2)nc1
inactive: Potency [1] | Potency [2] | outcome [3] | Potency [4] | Potency [5] | outcome [6] | outcome [7] | Potency [8] | Potency [9] | Potency [10] | Potency [11] | Potency [12] | Potency [13] | Potency [14]

CC(C)NCC(O)c1ccc(NS(C)(=O)=O)cc1 (stereo not drawn)
inactive: Potency [1] | Potency [2] | outcome [3] | Potency [4] | Potency [5] | outcome [6] | outcome [7] | Potency [8] | Potency [9] | Potency [10] | Potency [11] | Potency [12] | Potency [13] | Potency [14]

CCn1nc(C(=O)O)c(=O)c2cc3c(cc21)OCO3
inactive: Potency [1] | Potency [2] | outcome [3] | Potency [4] | Potency [5] | outcome [6] | outcome [15] | outcome [16] | outcome [17] | outcome [7] | outcome [18] | Potency [8] | Potency [9] | Potency [10] | Potency [11] | Potency [12] | Potency [14] | Potency [19]

CCN(CC)CCOCCOC(=O)C1(c2ccccc2)CCCC1
inactive: Potency [1] | Potency [2] | outcome [3] | Potency [4] | Potency [5] | outcome [6] | Potency [8] | Potency [9] | Potency [10] | Potency [12] | Potency [13] | Potency [14]

CN1CCN(c2cc3c(cc2F)c(=O)c(C(=O)O)cn3-c2ccc(F)cc2)CC1
inactive: Potency [1] | Potency [2] | outcome [3] | Potency [4] | Potency [5] | Potency [8] | Potency [9] | Potency [10] | Potency [11] | Potency [12] | Potency [13] | Potency [14] | Potency [19]

COC(=O)c1ccc(C)cc1C1=NC(C)(C(C)C)C(=O)N1 (stereo not drawn)
inactive: Potency [1] | Potency [2] | outcome [3] | Potency [4] | Potency [5] | Potency [8] | Potency [9] | Potency [10] | Potency [11] | Potency [12] | Potency [13] | Potency [14] | Potency [19] | outcome [20]

Cc1cnc(NS(=O)(=O)c2ccc(N)cc2)nc1
inactive: Potency [1] | Potency [2] | outcome [3] | Potency [4] | Potency [5] | Potency [8] | Potency [9] | Potency [10] | Potency [11] | Potency [12] | Potency [13] | Potency [14] | Potency [19]

O=C(c1ccccc1)C1CCCCC1
inactive: Potency [1] | Potency [2] | outcome [3] | Potency [4] | Potency [5] | Potency [8] | Potency [9] | Potency [10] | Potency [11] | Potency [12] | Potency [13] | Potency [14] | Potency [19]

CC(=O)OCC(CCn1cnc2cnc(N)nc21)COC(C)=O
inactive: Potency [1] | Potency [2] | outcome [3] | Potency [4] | Potency [5] | outcome [6] | Potency [8] | Potency [9] | Potency [10] | Potency [11] | Potency [14]

CCOC(C)(C)C
inactive: Potency [1] | Potency [2] | outcome [3] | Potency [4] | Potency [5] | Potency [8] | Potency [9] | Potency [10] | Potency [11] | Potency [12] | Potency [13] | Potency [14] | Potency [19] | outcome [20]

CCc1nccnc1CC
inactive: Potency [1] | Potency [2] | activity change, negative = cytotoxicity [3] 1.72% [at 19 µM] | activity, negative = inhibition [4] 7.06% [at 19 µM] | Potency [5] | viability change, negative = cytotoxic [8] 6.79% [at 19 µM] | activity change, negative = inhibition [9] 1.9% [at 23.6 µM] | viability change, negative = cytotoxic [10] 4.25% [at 19 µM] | activity change, negative = cytotoxicity [11] -1.21% [at 19 µM] | activity, negative = inhibition [12] -16.5% [at 19 µM] | activation [13] -0.0673% [at 19 µM] | viability change, negative = cytotoxic [14] 1.05% [at 19 µM] | activity, negative = inhibition [19] 4.39% [at 19 µM]

O=C(O)c1ccccc1OP(=O)(O)O
inactive: Potency [1] | Potency [2] | outcome [3] | Potency [4] | Potency [5] | Potency [8] | Potency [9] | Potency [10] | Potency [11] | Potency [12] | Potency [13] | Potency [14] | Potency [19] | outcome [20]

O=C(O)CNC(=O)c1ccc([N+](=O)[O-])cc1
inactive: Potency [1] | Potency [2] | outcome [3] | Potency [4] | Potency [5] | Potency [8] | Potency [9] | Potency [10] | Potency [11] | Potency [12] | Potency [13] | Potency [14] | Potency [19] | outcome [20]

CC[N+](C)(C)c1cccc(O)c1
inactive: Potency [1] | Potency [2] | outcome [3] | Potency [4] | Potency [5] | outcome [6] | outcome [7] | Potency [8] | Potency [10] | Potency [11] | Potency [12] | Potency [13] | Potency [14]

CCCCCCCCCCCCCCCCC
inactive: Potency [1] | Potency [2] | outcome [3] | Potency [4] | Potency [5] | Potency [8] | Potency [9] | Potency [10] | Potency [11] | Potency [12] | Potency [13] | Potency [14] | Potency [19]

O=C(O)CCCl
inactive: Potency [1] | Potency [2] | outcome [3] | Potency [4] | Potency [5] | Potency [8] | Potency [9] | Potency [10] | Potency [11] | Potency [12] | Potency [13] | Potency [14] | Potency [19]

COC(=O)NN
inactive: Potency [1] | Potency [2] | outcome [3] | Potency [4] | Potency [5] | Potency [8] | Potency [9] | Potency [10] | Potency [11] | Potency [12] | Potency [13] | Potency [14] | Potency [19]

C=CCCCCCCCCC=O
inactive: Potency [1] | Potency [2] | outcome [3] | Potency [4] | Potency [5] | Potency [8] | Potency [9] | Potency [10] | Potency [11] | Potency [12] | Potency [13] | Potency [14] | Potency [19] | outcome [20]
